# Assay results from the supplement of paper PMC10849652.
# Of roughly 8,800 targets only a part is listed; those with a hit were picked by preference. About 0.5% of all pairs of compound and target were hits. A number with no mark means an inactive call.
# Legend:
# Test in all cases: log2 fold change, soluble protein after heating vs DMSO (PISA); higher = thermal stabilisation; K562 lysate, 10 uM; active = over 0.2 and 3.5 SD of the protein, either way, in both replicates (recomputed)
# alvocidib = compound: CN1CC[C@H](c2c(O)cc(O)c3c(=O)cc(-c4ccccc4Cl)oc23)[C@H](O)C1 [alvocidib]
# Procedure, shortened: (§1)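 Thermal stability, expressed as log-two fold change relative to solvent controls, is given from duplicates. Crude K562 extract in PBS pH 7.4 with 1 mM MgCl2, at 1 mg/mL protein, was treated with 10 μM compound for 30 min and heated in aliquots for 3 min across 48°C-58°C. After pooling, adjustment to 0.5% NP-40 at 4°C and centrifugation at 21,000xg for 90 min, supernatant protein was measured by TMTpro 16plex LC-MS/MS with channel sums equalised.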
# Tubastatin A = compound: CN1CCc2c(c3ccccc3n2Cc2ccc(C(=O)NO)cc2)C1 [Tubastatin A]
# Procedure, shortened: as §1
# [1] = compound: CNC(=O)C1=CC=CC=C1NC2=NC(=NC=C2Cl)NC3=C(C=C(C=C3)N4CCOCC4)OC
# Procedure, shortened: as §1
# defactinib = compound: CNC(=O)c1ccc(Nc2ncc(C(F)(F)F)c(NCc3nccnc3N(C)S(C)(=O)=O)n2)cc1 [defactinib]
# Procedure, shortened: as §1
# [2] = compound: CNc1nc(-c2ccc3c(N)n[nH]c3c2)cc(N2C[C@@H](C(=O)NC3CCCCC3)CC[C@H]2C)n1
# Procedure, shortened: as §1
# encorafenib = compound: COC(=O)N[C@@H](C)CNc1nccc(-c2cn(C(C)C)nc2-c2cc(Cl)cc(NS(C)(=O)=O)c2F)n1 [encorafenib]
# Procedure, shortened: as §1
# [3] = compound: COC(=O)[C@H](CCSC)NC(=O)C1=C(C=C(C=C1)NC[C@H](CS)N)C2=CC=CC=C2
# Procedure, shortened: as §1
# [4] = compound: COc1cc2nc(-c3cc(F)ccc3O)nc(N[C@@H]3CNC[C@H]3C(C)(C)O)c2cc1OC
# Procedure, shortened: as §1
# lapatinib = compound: CS(=O)(=O)CCNCc1ccc(-c2ccc3ncnc(Nc4ccc(OCc5cccc(F)c5)c(Cl)c4)c3c2)o1 [lapatinib]
# Procedure, shortened: as §1
# pictilisib = compound: CS(=O)(=O)N1CCN(Cc2cc3nc(-c4cccc5[nH]ncc45)nc(N4CCOCC4)c3s2)CC1 [pictilisib]
# Procedure, shortened: as §1
# crizotinib = compound: C[C@@H](Oc1cc(-c2cnn(C3CCNCC3)c2)cnc1N)c1c(Cl)ccc(F)c1Cl [crizotinib]
# Procedure, shortened: as §1
# [5] = compound: C[C@H](C1=CC=C(C=C1)C(=O)NC2=C3C=CNC3=NC=C2)N
# Procedure, shortened: as §1
# duvelisib = compound: C[C@H](Nc1ncnc2nc[nH]c12)c1cc2cccc(Cl)c2c(=O)n1-c1ccccc1 [duvelisib]
# Procedure, shortened: as §1
# gandotinib = compound: Cc1cc(Nc2cc(CN3CCOCC3)c3nc(C)c(Cc4ccc(Cl)cc4F)n3n2)n[nH]1 [gandotinib]
# Procedure, shortened: as §1
# tozasertib = compound: Cc1cc(Nc2cc(N3CCN(C)CC3)nc(Sc3ccc(NC(=O)C4CC4)cc3)n2)n[nH]1 [tozasertib]
# Procedure, shortened: as §1
# doramapimod = compound: Cc1ccc(-n2nc(C(C)(C)C)cc2NC(=O)Nc2ccc(OCCN3CCOCC3)c3ccccc23)cc1 [doramapimod]
# Procedure, shortened: as §1
# bafetinib = compound: Cc1ccc(NC(=O)c2ccc(CN3CC[C@H](N(C)C)C3)c(C(F)(F)F)c2)cc1Nc1nccc(-c2cncnc2)n1 [bafetinib]
# Procedure, shortened: as §1
# [6] = compound: Cc1cccc(CC(=O)N2CCc3c2ccc(-c2cn(C)c4ncnc(N)c24)c3F)n1
# Procedure, shortened: as §1
# alisertib = compound: COc1cc(Nc2ncc3c(n2)-c2ccc(Cl)cc2C(c2c(F)cccc2OC)=NC3)ccc1C(=O)O [alisertib]
# Procedure, shortened: as §1
# gefitinib = compound: COc1cc2ncnc(Nc3ccc(F)c(Cl)c3)c2cc1OCCCN1CCOCC1 [gefitinib]
# Procedure, shortened: as §1
# Sequence of UniProt Q16877 (Q16877 whole entry, looked up): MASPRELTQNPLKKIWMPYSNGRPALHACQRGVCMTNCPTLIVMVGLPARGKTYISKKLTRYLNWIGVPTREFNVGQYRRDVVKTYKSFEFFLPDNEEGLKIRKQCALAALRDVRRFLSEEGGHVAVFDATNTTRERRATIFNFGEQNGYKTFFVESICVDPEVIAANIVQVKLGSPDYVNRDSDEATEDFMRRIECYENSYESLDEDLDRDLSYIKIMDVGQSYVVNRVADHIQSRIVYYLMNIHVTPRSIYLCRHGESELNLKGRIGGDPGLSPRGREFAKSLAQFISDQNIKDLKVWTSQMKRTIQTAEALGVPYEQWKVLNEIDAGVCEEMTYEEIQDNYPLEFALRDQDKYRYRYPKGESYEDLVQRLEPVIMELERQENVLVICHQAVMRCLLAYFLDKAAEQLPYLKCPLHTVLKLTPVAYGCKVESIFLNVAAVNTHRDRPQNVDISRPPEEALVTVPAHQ
# Sequence of UniProt P28328 (P28328 whole entry, looked up): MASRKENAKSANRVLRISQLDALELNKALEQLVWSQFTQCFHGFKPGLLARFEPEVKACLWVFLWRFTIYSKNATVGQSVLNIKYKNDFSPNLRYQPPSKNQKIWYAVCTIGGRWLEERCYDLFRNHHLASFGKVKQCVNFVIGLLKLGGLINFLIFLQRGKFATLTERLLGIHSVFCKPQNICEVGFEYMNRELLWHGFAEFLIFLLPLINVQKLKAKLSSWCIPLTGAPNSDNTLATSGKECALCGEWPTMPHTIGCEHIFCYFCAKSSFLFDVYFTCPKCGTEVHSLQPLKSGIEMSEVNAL
# Sequence of UniProt P42338 (P42338 whole entry, looked up): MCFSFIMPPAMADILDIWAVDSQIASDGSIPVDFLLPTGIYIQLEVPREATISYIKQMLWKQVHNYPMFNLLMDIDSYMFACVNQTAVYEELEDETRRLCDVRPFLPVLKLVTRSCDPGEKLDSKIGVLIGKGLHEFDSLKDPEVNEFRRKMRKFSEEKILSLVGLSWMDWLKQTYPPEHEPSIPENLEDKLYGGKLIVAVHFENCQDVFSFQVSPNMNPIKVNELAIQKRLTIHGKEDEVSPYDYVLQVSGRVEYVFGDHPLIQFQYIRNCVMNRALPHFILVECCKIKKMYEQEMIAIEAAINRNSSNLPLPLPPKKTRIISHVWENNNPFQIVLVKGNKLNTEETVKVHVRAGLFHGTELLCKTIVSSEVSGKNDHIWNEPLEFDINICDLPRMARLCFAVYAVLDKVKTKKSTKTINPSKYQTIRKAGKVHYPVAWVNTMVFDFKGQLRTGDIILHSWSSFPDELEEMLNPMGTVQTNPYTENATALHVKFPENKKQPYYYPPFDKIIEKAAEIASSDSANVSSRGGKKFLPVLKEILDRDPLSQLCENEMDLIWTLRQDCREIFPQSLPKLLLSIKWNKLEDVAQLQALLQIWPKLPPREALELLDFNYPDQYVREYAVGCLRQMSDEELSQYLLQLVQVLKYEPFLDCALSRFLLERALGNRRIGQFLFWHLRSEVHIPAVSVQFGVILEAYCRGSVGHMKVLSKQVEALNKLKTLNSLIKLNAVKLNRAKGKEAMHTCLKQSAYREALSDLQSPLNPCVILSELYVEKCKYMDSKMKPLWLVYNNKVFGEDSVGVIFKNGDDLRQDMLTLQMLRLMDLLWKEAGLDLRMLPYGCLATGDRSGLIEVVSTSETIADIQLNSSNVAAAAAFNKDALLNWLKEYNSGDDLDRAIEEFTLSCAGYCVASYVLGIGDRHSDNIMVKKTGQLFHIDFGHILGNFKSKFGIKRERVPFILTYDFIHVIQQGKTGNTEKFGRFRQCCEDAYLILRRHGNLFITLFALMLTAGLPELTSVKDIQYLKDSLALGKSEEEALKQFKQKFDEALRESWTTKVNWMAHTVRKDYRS
# Sequence of UniProt Q15173 (Q15173 whole entry, looked up): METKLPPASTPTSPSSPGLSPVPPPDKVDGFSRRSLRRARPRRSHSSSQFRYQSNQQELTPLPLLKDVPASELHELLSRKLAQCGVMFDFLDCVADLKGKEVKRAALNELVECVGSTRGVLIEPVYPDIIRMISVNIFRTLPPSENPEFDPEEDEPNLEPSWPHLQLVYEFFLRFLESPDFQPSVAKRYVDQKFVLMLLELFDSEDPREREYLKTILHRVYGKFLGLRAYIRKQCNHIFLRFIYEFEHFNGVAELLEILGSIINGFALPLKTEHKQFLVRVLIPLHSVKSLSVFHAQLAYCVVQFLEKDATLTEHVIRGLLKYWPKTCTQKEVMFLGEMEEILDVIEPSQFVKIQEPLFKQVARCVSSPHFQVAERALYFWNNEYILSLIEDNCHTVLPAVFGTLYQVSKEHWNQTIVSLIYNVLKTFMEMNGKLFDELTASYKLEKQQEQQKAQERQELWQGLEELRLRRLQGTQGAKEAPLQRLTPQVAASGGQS
# Sequence of UniProt Q15004 (Q15004 whole entry, looked up): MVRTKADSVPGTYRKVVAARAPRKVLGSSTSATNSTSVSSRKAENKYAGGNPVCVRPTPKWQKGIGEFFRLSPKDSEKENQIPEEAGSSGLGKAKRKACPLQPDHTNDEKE
# Sequence of UniProt Q9UHV9 (Q9UHV9 whole entry, looked up): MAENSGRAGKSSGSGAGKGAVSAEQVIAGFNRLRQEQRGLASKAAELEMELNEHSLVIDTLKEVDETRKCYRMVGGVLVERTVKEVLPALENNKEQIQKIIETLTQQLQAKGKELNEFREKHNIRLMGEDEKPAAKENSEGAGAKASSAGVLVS
# Sequence of UniProt Q9UMR5 (Q9UMR5 whole entry, looked up): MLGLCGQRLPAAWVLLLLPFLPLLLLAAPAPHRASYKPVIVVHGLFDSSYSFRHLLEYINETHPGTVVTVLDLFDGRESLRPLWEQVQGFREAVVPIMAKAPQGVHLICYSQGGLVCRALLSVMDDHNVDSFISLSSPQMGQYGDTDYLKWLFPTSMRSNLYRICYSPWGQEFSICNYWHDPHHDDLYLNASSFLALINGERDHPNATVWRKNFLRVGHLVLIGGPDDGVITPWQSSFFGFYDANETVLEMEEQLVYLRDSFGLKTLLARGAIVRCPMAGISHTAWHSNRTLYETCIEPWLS
# Sequence of UniProt P29350 (P29350 whole entry, looked up): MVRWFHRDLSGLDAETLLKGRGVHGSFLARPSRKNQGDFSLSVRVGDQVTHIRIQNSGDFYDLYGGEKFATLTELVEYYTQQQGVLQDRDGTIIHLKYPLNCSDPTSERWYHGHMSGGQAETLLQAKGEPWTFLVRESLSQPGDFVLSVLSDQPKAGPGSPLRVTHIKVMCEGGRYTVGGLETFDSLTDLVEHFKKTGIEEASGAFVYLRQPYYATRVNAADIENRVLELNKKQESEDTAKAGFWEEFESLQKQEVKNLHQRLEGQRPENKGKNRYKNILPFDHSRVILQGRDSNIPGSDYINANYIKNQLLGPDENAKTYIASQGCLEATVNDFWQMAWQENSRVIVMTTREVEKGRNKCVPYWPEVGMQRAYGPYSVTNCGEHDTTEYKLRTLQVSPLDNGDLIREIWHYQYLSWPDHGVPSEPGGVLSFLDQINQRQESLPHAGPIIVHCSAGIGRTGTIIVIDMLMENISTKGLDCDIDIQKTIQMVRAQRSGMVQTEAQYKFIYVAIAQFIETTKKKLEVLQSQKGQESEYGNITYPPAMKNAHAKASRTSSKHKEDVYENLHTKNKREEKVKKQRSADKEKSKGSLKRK
# Sequence of UniProt O43175 (O43175 whole entry, looked up): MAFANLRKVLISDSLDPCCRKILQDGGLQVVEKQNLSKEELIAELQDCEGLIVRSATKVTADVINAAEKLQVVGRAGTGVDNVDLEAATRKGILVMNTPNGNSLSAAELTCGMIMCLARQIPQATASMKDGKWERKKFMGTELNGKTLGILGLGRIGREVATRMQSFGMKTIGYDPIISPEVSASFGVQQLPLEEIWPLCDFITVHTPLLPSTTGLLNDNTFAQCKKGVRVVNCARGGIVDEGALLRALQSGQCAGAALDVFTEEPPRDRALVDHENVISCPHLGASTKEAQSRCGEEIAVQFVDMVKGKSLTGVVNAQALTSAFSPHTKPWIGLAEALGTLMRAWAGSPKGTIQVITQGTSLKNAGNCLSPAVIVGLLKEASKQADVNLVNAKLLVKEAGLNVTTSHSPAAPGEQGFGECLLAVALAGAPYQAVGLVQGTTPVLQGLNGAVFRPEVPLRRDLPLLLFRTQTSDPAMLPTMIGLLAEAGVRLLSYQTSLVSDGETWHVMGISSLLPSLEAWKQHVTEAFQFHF
# Sequence of UniProt Q9P215 (Q9P215 whole entry, looked up): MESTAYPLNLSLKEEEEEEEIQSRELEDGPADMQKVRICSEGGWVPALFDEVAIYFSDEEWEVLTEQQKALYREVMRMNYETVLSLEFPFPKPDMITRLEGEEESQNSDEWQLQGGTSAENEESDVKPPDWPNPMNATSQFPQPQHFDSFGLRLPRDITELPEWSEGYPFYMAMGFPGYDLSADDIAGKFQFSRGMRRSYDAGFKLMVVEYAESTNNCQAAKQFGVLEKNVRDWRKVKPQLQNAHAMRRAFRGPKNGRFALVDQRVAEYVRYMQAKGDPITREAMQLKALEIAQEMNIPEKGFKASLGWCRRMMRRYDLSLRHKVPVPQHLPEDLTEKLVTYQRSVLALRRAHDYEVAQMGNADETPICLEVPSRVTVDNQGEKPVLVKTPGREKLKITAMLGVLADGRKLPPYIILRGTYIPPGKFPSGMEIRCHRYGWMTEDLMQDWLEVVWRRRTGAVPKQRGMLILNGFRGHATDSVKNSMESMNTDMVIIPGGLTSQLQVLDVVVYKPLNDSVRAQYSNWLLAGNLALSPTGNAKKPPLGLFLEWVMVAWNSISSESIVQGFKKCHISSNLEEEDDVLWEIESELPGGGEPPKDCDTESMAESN
# Sequence of UniProt Q13442 (Q13442 whole entry, looked up): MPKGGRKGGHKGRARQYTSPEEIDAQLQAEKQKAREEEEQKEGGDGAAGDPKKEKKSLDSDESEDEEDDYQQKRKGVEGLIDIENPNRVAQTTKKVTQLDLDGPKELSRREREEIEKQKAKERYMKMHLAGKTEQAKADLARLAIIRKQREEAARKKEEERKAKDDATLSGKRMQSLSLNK
Target,log2 fold change (alvocidib),log2 fold change (Tubastatin A),log2 fold change [1],log2 fold change (defactinib),log2 fold change [2],log2 fold change (encorafenib),log2 fold change [3],log2 fold change [4],log2 fold change (lapatinib),log2 fold change (pictilisib),log2 fold change (crizotinib),log2 fold change [5],log2 fold change (duvelisib),log2 fold change (gandotinib),log2 fold change (tozasertib),log2 fold change (doramapimod),log2 fold change (bafetinib),log2 fold change [6],log2 fold change (alisertib),log2 fold change (gefitinib)
PFKFB4 (UniProt Q16877),-0.03,-0.009,0.029,0.011,-0.027,0.02,-0.019,-0.016,-0.008,-0.061,-0.034,-0.027,0.011,-0.044,-0.012,0.009,-0.003,0.039,,
PHGDH (UniProt O43175),0.028,-0.415 (active),-0.081,0.022,0.018,0.006,-0.439 (active),0.006,-0.053,0.005,0,0.076,0,-0.071,0.019,-0.039,0.032,-0.055,0.004,-0.016
PRKCSH isoform 2 (UniProt P14314),-0.124,0.002,-0.078,-0.011,-0.05,0.039,-0.013,-0.042,0.132,0.072,-0.016,-0.622 (active),0.174,0.293,0.092,0.136,0.055,0.24,-0.079,0.092
PDAP1 (UniProt Q13442),-0.074,0.063,0.004,-0.012,0.109,-0.038,-0.017,0.018,-0.004,0.03,0.043,-0.232 (active),-0.043,0.135,-0.026,-0.03,0.006,0.089,0.006,-0.029
PPT2 isoform 3 (UniProt Q9UMR5),-0.051,0.014,-0.005,-0.067,0,-0.014,0.059,0.015,-0.053,-0.032,0.035,0.058,0.06,0.016,0.004,0,0.005,-0.05,0.013,0.031
POGK (UniProt Q9P215),-0.015,-0.011,0.001,0.059,-0.02,-0.052,0.028,-0.012,-0.055,-0.026,0.022,-0.384 (active),0.01,0.095,-0.101,0.111,-0.109,0.142,0.071,-0.013
PTPN6 isoform 4 (UniProt P29350),-0.12,-0.185,0.037,-0.015,-0.008,0.028,0.261,-0.034,-0.227,-0.058,0.02,-0.038,-0.013,-0.28,0,0.015,-0.278,0.135,-0.218,0.045
PIK3CB (UniProt P42338),-0.002,-0.123,0.056,-0.044,-0.013,-0.02,-0.126,-0.011,-0.007,0.497 (active),-0.068,0.022,0.645 (active),0.096,0.017,-0.006,-0.034,0.012,-0.01,-0.019
PFDN2 (UniProt Q9UHV9),0.063,0.01,-0.035,0.026,-0.012,0.05,-0.025,0.007,-0.001,-0.017,0.054,0.365 (active),0,-0.1,0.053,0.005,-0.064,-0.13,0.033,0.012
PIK3R1 (UniProt P27986),0.032,-0.037,0.075,-0.066,-0.039,-0.025,-0.111,0.023,0.002,0.374,-0.015,0.033,0.534 (active),0.171,0.039,-0.02,0.007,-0.011,0.078,-0.045
PEF1 (UniProt Q9UBV8),0.027,0.097,0.029,0.087,0.029,0.039,-0.034,0.029,0.019,0.041,-0.002,0.051,-0.004,-0.055,0.032,-0.01,-0.027,0.051,-0.017,-0.02
PEX2 (UniProt P28328),-0.041,-0.104,0.172,0.181,0.118,,,0.116,-0.081,0.035,-0.041,-0.04,-0.031,0.096,,-0.151,-0.218,0.149,0.115,-0.372
POLA1 (UniProt P09884),-0.01,-0.031,0.037,0.016,-0.004,0.022,0.061,0.014,-0.022,-0.044,-0.03,-0.011,0.009,-0.016,0.003,0.01,-0.057,0.004,-0.013,0.008
PRKDC (UniProt P78527),-0.06,-0.114,-0.002,0.033,-0.03,-0.022,-0.035,-0.003,-0.032,0.155,-0.026,-0.088,0.298,0.132,-0.03,-0.038,-0.146,-0.074,0.012,
PCLAF (UniProt Q15004),-0.005,0.041,0.017,0.014,0.056,0.005,-0.077,,,0.015,0.024,-0.079,0.037,0.108,-0.029,0.009,-0.01,0.05,-0.097,0.001
PPP2R5B (UniProt Q15173),0.069,-0.012,-0.03,-0.091,-0.056,-0.017,0.288 (active),0.046,-0.089,-0.064,0.075,-0.017,0.021,-0.168,0.04,0.005,0.054,-0.036,,
